In PubChem BioAssay AID592 (National Center for Advancing Translational Sciences (NCATS), 2007):
Hit rate of the full screen: of about 59,000 compounds, fewer than 10 were called active. The rule behind the calls is not given here. A selection follows.

Assay: qHTS Assay for Spectroscopic Profiling in A647 Spectral Region
Settings: Compound fluorescence, A647 channel (570/671 nm), Tris buffer; active compounds read high
Text: NIH Molecular Libraries Screening Centers Network [MLSCN] NIH Chemical Genomics Center [NCGC] […] Occasionally, the artifactual effect may originate from the compounds own spectral or other biophysical properties which generally tend to track its assay concentration. Pre-screening/profiling the library with respect to the compounds spectral properties should help one exclude false positives early on. While the most informative fluorescent profiling data set is obtained by performing a full excitation and emission scan of each well by using a monochromator-based plate reader, such an approach is practical only on a very limited scale as scanning each well requires long time. An alternative approach, applied here, is to perform plate reader scans using selected excitation and emission wavelength pairs to generate a multidimensional relational database that correlates compound concentration and the respective relative fluorescence intensity at a given wavelength set. A standard curve of Alexa 647 (A647) present on each plate as six-point concentration series, was used to compute a normalized fluorescence response, termed dye-equivalent concentration, for each compound at each concentration.
NCGC Assay Protocol Summary: Buffer: 100 mM Tris buffer, pH 8.0 Dye standard plate: The wells in columns 1 through 4 of a Kalypsys polypropylene 1536-well compound plate were filled with standard solutions of fluorophore corresponding to the spectral region of interest. Solutions of A647 were placed in the following wells: AC1, AD1: 3 mM, AC2, AD2: 300 uM, AC3, AD3: 30 uM, AC4, AD4: zero (DMSO), AE1, AF1: 3 uM, AE2, AF2: 900 nM, AE3, AF3: 300 nM, AE4, AF4: zero (DMSO). Assay Steps: Six uL of buffer were dispensed to 1536-well Greiner black plates. Compounds and dye standards (23 nL) were transferred via Kalypsys PinTool. The plates were incubated for 15 min at room temperature, and then read on ViewLux (Perkin-Elmer) High-throughput CCD imager using 570 nm and 671 nm excitation and emission filter set. Keywords: NIH Roadmap, MLSCN, MLI, MLSMR, qHTS, NCGC, A647, A-647, Fluorescent Profiling.

Max dye-equivalent concentration, inactive:
CC(=O)/C(=N\N=C(N)N)c1ccccc1 1 nM, Clc1ccc(Cc2nn3c(-c4ccncc4)nnc3s2)cc1 4 nM, CCc1cc(Br)ccc1NC(=O)C1CCCO1 (stereo not given) 19 nM, CCCS(=O)(=O)Nc1c(C(=O)O)[nH]c2ccccc12 1 nM, CCCCSc1nnc(-c2ccc(C)cc2)o1 5.1 nM, CCOC(=O)c1oc2ccccc2c1NC(=O)c1cccs1 5.6 nM, CCCS(=O)(=O)N1CCCC(C(=O)N2CCN(c3ccccc3)CC2)C1 (stereo not given) 1 nM, COc1ccc(CN2CN(C(C)C)CSC2=S)cc1 1 nM, COc1ccc(-c2cc3n(n2)CCc2nc4ccccc4n2-3)cc1 1 nM, O=C1c2oc3ccc(Br)cc3c(=O)c2C(c2cccc(F)c2)N1CCO (stereo not given) 3.9 nM, Cc1cc(N2CCCCC2)nc2ccc(Cc3ccc4nc(N5CCCCC5)cc(C)c4c3)cc12 3.4 nM, O=C(NC1CC2CCCC(C1)N2C(=O)N1CCCCC1)C1CCCCC1 (stereo not given) 31 nM, CCCCOc1ccccc1/C=c1/sc2nc(-c3oc4ccccc4c3C)nn2c1=O 22 nM, COc1ccccc1N1CCN(C(=O)Cn2nnc(-c3cccs3)n2)CC1 1 nM, COc1ccccc1CNc1ncnc2ccc(-c3ccc4c(c3)OCO4)cc12 31 nM, Cn1c(NC(=O)c2ccco2)c(-c2ccccc2Cl)c(=O)c2ccccc21 1 nM, NC(=S)c1ccc(C(N)=S)o1 5.7 nM, c1ccc(-c2nnc3n2NC(c2ccc4c(c2)OCO4)S3)cc1 (stereo not given) 12 nM, O=C(CCc1ccccc1)Nc1ccc(NC(=O)C2CC2)nc1 45 nM, COC(=O)c1ccc(NCC(=O)c2ccccc2)cc1 1.7 nM
